# Screens as filed in PubChem.
# An excerpt weighted towards active compounds, which were near 2% of everything screened.
# PG9 binder = small molecules binding HIV-1 gp120 antibody PG9; AID 624416; 360,000 tested, 0.43% active; inhibition, % at 6.7 µM; TR-FRET gp120-PG9 antibody binding; in the data active = inhibition above about 8.5%
# ABCB6 inh 2 = human ABCB6 transporter inhibition. Q9NP58. K562-ABCB6 porphyrin accumulation, flow cytometry, 1 h; stronger effect = lower value. fluorescence ratio to DMSO, % at 10 µM. 360,000 tested, 0.19% active. AID 602162;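 active = fluorescence ratio to DMSO below 75%, the collection mean minus 3 SD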;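 note: signal is porphyrin accumulated inside mitochondria; 100% equals median channel fluorescence of DMSO control wells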
# Target sequence (Q9NP58 whole entry, looked up): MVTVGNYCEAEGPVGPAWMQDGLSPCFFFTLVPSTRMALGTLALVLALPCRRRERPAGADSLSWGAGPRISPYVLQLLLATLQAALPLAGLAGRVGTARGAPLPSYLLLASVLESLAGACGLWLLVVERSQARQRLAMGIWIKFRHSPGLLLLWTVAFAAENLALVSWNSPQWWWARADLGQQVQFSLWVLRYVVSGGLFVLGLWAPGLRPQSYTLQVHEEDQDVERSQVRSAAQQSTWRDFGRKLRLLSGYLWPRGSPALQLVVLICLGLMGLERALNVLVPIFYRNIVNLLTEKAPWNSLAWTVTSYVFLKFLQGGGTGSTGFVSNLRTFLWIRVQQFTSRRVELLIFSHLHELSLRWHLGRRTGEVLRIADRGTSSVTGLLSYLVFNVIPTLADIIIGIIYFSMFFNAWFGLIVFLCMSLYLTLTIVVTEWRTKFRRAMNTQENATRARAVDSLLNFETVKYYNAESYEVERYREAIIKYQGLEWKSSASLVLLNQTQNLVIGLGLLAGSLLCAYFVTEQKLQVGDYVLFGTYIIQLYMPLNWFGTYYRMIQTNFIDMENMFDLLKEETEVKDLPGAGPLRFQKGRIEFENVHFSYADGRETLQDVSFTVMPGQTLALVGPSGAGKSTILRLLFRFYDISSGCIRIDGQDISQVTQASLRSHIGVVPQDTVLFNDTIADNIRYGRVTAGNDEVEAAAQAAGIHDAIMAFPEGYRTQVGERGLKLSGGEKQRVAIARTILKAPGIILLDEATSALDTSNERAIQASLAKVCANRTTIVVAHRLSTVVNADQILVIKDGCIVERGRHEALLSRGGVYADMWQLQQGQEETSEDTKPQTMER
# Granule exo inh = blocks lytic granule exocytosis; TALL-104 LAMP-1 surface exposure, flow cytometry; cells stimulated with thapsigargin and PMA; inhibition, % at 10 µM; 360,000 tested, 0.66% active; AID 651702;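 active = inhibition above about 55%, limit read from the data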
# NR1D1 modulator = modulates human Rev-erb alpha binding to DNA; P20393; Rev-erbα–FITC-DNA binding, fluorescence polarization, 90 min; activity, % at 10 µM; 370,000 tested, 0.79% active;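 active = activity above about 14%, limit read from the data; passing the limit was not always enough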;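 note: 0% = DMSO wells with 35 nM protein and 100% = DMSO wells with 750 nM protein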
# VLA-4 inh = inhibition in a human VLA-4 binding assay; P13612; inhibition, % (about 7 µM as worked out from the volumes in the protocol); 330,000 tested, 0.2% active; VLA-4 expressing cells, ligand binding flow cytometry; in the data active = inhibition above about 50%
# PG9 bind confirm = confirmation of small molecules binding HIV-1 gp120 antibody PG9 | shares compounds with PG9 binder | TR-FRET PG9 antibody binding, biochemical | inhibition, % at 6.7 µM | 1,500 tested, 90% active; in the data active = inhibition above about 9%
# PGV04 counter = counter-screen for PG9 binders: binding control antibody PGV04. shares compounds with PG9 binder. TR-FRET PGV04 antibody-gp120 binding, biochemical. inhibition, % at 6.7 µM. 1,500 tested, 95% active. AID 651604; in the data active = inhibition above about 9.5%
# PG9 binder DR = small molecules binding HIV-1 gp120 antibody PG9; shares compounds with PG9 binder; TR-FRET PG9 antibody-gp120 binding inhibition; IC50, µM; 95 tested, under 10 active; AID 651848; in the data active = IC50 below about 10 µM
# PGV04 DR counter = PGV04 binding, dose response counter-screen; shares compounds with PG9 binder; TR-FRET binding to control antibody PGV04; IC50, µM; 95 tested, 20% active; AID 651937
# PG126 binding DR = binds control antibody PG126 in PG9 counter-screen. shares compounds with PG9 binder. TR-FRET binding to antibody PG126, counterscreen. IC50, µM. 95 tested, 20% active. AID 651939
# NR1D1 mod conf = confirmation of modulators of human Rev-erb alpha DNA binding. shares compounds with NR1D1 modulator. Rev-erb alpha FITC-DNA binding, fluorescence polarization, 90 min. activation, % at 25 µM. 3,000 tested, 61% active. AID 1259319;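 active = activation at or above a set limit, or at least 3 SD above the negative control mean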;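 note: 0% = 35 nM protein with DMSO and 100% = 750 nM protein high control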
# RORg DNA counter = affects RORgamma DNA binding in a Rev-erb alpha counter-screen; shares compounds with NR1D1 modulator; purified RORgamma protein-FITC-DNA binding, fluorescence polarization; IC50, µM; 910 tested, 8% active;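 active = Compounds whose fitted half-maximal concentration for disrupting protein-DNA binding is below 10 micromolar; the record names Rev-erb in its text, so the target is in doubt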
# * hit, by the source's call; i = inactive; nt = no result shown. Cut-off read from the data, not from the text of the source, unless noted: active = IC50 below about 9 µM; inactive = the rest.
SMILES,PG9 binder,ABCB6 inh 2,Granule exo inh,NR1D1 modulator,VLA-4 inh,PG9 bind confirm,PGV04 counter,NR1D1 mod conf,others
O=C(CSC1=NS(=O)(=O)c2cc(Cl)ccc2N1)Nc1ccccc1F,1.9,95.0,1.9,8.4,-9.8,nt,nt,nt,
Cc1cccc(C(=O)Nc2nc3ccc(S(C)(=O)=O)cc3s2)c1,34.4*,99.0,9.6,35.8*,4.8,14.9*,37.7*,21.9*,
COc1ccc(C(=O)CC2(O)C(=O)N(CN3CCOCC3)c3ccc(Br)cc32)cc1 (stereo not drawn),-0.9,nt,nt,-3.2,nt,nt,nt,nt,
COc1ccccc1N(C)S(=O)(=O)c1ccc(C(=O)Nc2nc(C)c(C(C)=O)s2)cc1,39.6*,97.0,-0.4,103.6*,-9.2,41.2*,60.9*,87.3*,RORg DNA counter=>40
CCC(C(=O)NC1CCCC1)N(C(=O)c1snc(C(N)=O)c1N)c1ccc(OC)cc1 (stereo not drawn),33.9*,99.0,3.1,17.5*,9.0,15.2*,41.1*,-3.2,
CCOC(=O)Cn1nnnc1CN(Cc1cccs1)Cc1cc2cc(C)ccc2[nH]c1=O,-0.8,98.0,0.4,2.2,-2.6,nt,nt,nt,
CCc1nc2ccccc2c(C(=O)OCc2nc3ccccc3c(=O)[nH]2)c1C,24.6*,96.0,3.1,32.4*,-14.9,14.0*,16.8*,28.1*,RORg DNA counter=>40
COc1ccc(OCCSc2nc3ccccc3c(=O)[nH]2)cc1,58.3*,120.0,1.4,29.2*,31.1,53.4*,65.5*,21.3*,
N#C/C(=C1/SC[C@@H](c2ccc(Cl)cc2Cl)S1)n1ccnc1,nt,nt,nt,1.0,nt,nt,nt,nt,
CSc1ncc(Cl)c(C(=O)Nc2ccc(C)c(C)c2)n1,0.2,98.0,-3.6,1.8,0.2,nt,nt,nt,
COc1ccc(-c2nnc(NC(=O)C(C)C)s2)c(OC)c1,12.5*,97.0,24.1,38.0*,21.1,20.1*,30.1*,28.2*,RORg DNA counter=>40
COc1ccc(C(=O)Nc2nc3ccc(S(C)(=O)=O)cc3s2)cc1OC,21.8*,100.0,-2.5,30.3*,-8.6,27.8*,40.2*,24.8*,
Cc1cccc(NC(=O)CSc2nc(C)c(CC(=O)c3ccc(Br)cc3)c(C)c2C#N)c1C,9.2*,113.0,0.1,81.8*,13.7,21.1*,30.0*,30.6*,
COC(=O)CSc1nc(C)c(C(=O)Nc2ccccc2C)c(-c2ccc(Cl)cc2)c1C#N,9.1*,99.0,4.9,26.1*,-4.4,7.2,16.3*,11.4,
CC(C)(C)n1[nH]c2c3c(ccc2c1=O)C(=O)c1ccccc1C3=O,-17.3,98.0,0.3,6.1,-18.4,nt,nt,nt,
C(#CC1=CCCCC1)CNCC1CC1,nt,nt,nt,1.5,nt,nt,nt,nt,
COc1ccc(CNC(=O)Cn2nc(-c3ccc4c(c3)OCCO4)ccc2=O)cc1,-2.3,93.0,-1.8,-2.5,5.1,nt,nt,nt,
Cc1cc(C)c(NC(=O)CSc2nc3ncc(Br)cc3[nH]2)c(C)c1,39.3*,98.0,6.7,124.0*,3.4,40.9*,64.8*,98.9*,RORg DNA counter=>40
CN(C)c1ccc(N=Nc2ccccc2C(=O)OCC(=O)Nc2ccccc2C(F)(F)F)cc1,-0.7,96.0,8.0,23.9,nt,nt,nt,nt,
CCCCCCCCN1C(=O)[C@H](CC(=O)N2CCSCC2)C[C@@]2(C(=O)OC)CC(C)(C)CC=C12,0.4,nt,-5.5,-2.8,nt,nt,nt,nt,
CCc1ccccc1NC(=O)COc1ccc2oc(-c3ccc(OC)cc3)cc(=O)c2c1,17.8*,98.0,6.5,27.4*,7.5,77.9*,47.6*,-0.1,PG9 binder DR=>67;PGV04 DR counter=3.7*;PG126 binding DR=3.63*
Cc1cc(C)cc(CC(=O)N2CCC2(C)C(=O)NS(=O)(=O)c2ccc(C(C)(C)C)cc2)c1 (stereo not drawn),0.1,94.0,2.5,-0.9,nt,nt,nt,nt,
COc1ccc(C(=O)NC(=S)Nc2ccc3[nH]c(=O)[nH]c3c2)c(OC)c1,36.5*,94.0,-5.1,100.8*,-6.4,53.5*,51.8*,54.6*,PG9 binder DR=i;PGV04 DR counter=6.27*;PG126 binding DR=6.84*;RORg DNA counter=i
C[C@H]1CCCN1c1cccc2c1S(=O)(=O)N1CC[C@@H](C1)O2,nt,nt,nt,-2.5,nt,nt,nt,nt,
CCOC(=O)c1ccc(NC(=O)CCS(=O)(=O)Cc2ccccc2)cc1,-3.2,106.0,-18.7,2.6,-6.5,nt,nt,nt,
Cc1cc2c(s1)c1cnn(CC(=O)NCCc3ccccc3)c(=O)c1n2C,36.6*,nt,nt,307.0*,-53.7,48.7*,49.6*,351.8*,
CCn1c(=NC(=O)c2ccc(N3C(=O)CCC3=O)cc2)sc2c(OC)ccc(OC)c21,15.9*,93.0,20.4,81.8*,-2.8,30.6*,55.5*,95.7*,RORg DNA counter=i
COCCN1CCCc2nc(-c3ccc(F)cc3)ccc21,-3.7,nt,nt,7.8,nt,nt,nt,nt,
